Hits are enriched below; roughly 19% of the tested compounds scored in any of these assays.
DT40 TDP1 CPT: qHTS for Inhibitors of human tyrosyl-DNA phosphodiesterase 1 (TDP1): qHTS in cells in presence of CPT; chicken DT40 Tdp1-/-;hTDP1 cells + 20 nM CPT, ATP luminescence, 48 h; 12% of 420,000 active; AID 686979, 2013; Potency, µM (doses to about 46.2 µM), usual class: inhibitors; further: nearly all actives have a fitted effect of over 55% in size
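Chicken DT40 Tdp1-/- cells complemented with human TDP1, 400 cells/well, exposed to compounds plus 20 nM camptothecin for at least 48 h at 37 C; viability read as ATP content by CellTiter-Glo luminescence.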
SW480 rereplic: A quantitative high throughput screen for small molecules that induce DNA re-replication in SW480 colon adenocarcinoma cells; SW480 DNA re-replication, Hoechst DNA content imaging, 48 h; Potency, µM (doses to about 46.1 µM), hits mostly activators; 1.8% of 340,000 active; AID 624297, 2012; further: nearly all actives have a fitted effect of over 55% in size
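Hoechst fluorescence of nuclei (405 nm excitation, 500-530 nm emission) measured by plate-scanning imager after 48 hr compound exposure at 37 C; re-replication scored as increased number of nuclei with elevated intensity.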
TDP1 cell noCPT: qHTS for Inhibitors of human tyrosyl-DNA phosphodiesterase 1 (TDP1): qHTS in cells in absence of CPT | DT40 Tdp1-/- hTDP1 cells, no CPT, ATP luminescence, 48 h | 15% of 420,000 active | Potency, µM (titrated, usually from 46.2 µM), actives largely listed as inhibitors; further: nearly all actives have a fitted effect of over 55% in size
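DT40 Tdp1-/-;hTDP1 cells, no CPT (DMSO vehicle only), 400 cells/well; compounds pin-transferred; ≥48 hr, 37 °C; CellTiter-Glo 30 min RT dark, luminescence read.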
Chronic BCR inh: qHTS Assay to Find Inhibitors of Chronic Active B-Cell Receptor Signaling. ABC-DLBCL IkBa-CBG/CBR reporter, luminescence ratio, 4 h. Potency, µM (titrated, usually from 46.1 µM), actives largely listed as inhibitors. 0.05% of 340,000 active. AID 493014, 2011; active means well fitted inhibition curve with a large enough effect in the signal ratio, with a control signal flat, not every such curve was filed as active; inconclusive means small, poorly fitted or top-dose-only effect, or effect the other way, or a change in a side signal; the % refers to the signal ratio
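Doxycycline induced both beetle luciferases in TMD8 lymphoma cells; IKK-driven degradation limits the IkappaBalpha-fused green signal, while red luminescence normalises for cell number and nonspecific effects. Compounds tested up to 46 uM, 4 hrs.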
MCF10A rerep: A quantitative high throughput screen for small molecules that induce DNA re-replication in MCF 10a normal breast cells; MCF 10A DNA re-replication, Hoechst nuclear intensity, 48 h; Potency, µM (series often up to 46.1 µM), usual class: activators; 2.9% of 350,000 active; further: nearly all actives have a fitted effect of over 50% in size
IL-1B inflam inh: qHTS for Inhibitors of Inflammasome Signaling: IL-1-beta AlphaLISA Primary Screen; THP-1 LPS/ATP IL-1B secretion, AlphaLISA, 16 h; stronger effect = lower value; activity change, % at 57.5 µM; 4.7% of 360,000 active; AID 743279, 2014; in the data active means activity change below about -50%; inconclusive means mostly about -30% to -49%
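Secreted IL-1B measured by AlphaLISA bead assay after 16 h compound exposure of THP-1 cells; compounds (final up to 57.5 uM) added 1 h before LPS (250 ng/mL) and ATP (1.25 mM) stimulation; lower signal means less secretion.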
Each line names hits and unclear results; the compound was inactive in the other large screens. Unless noted, the call rests on the fitted dose curve; in most records, active means well fitted curve in the direction sought with a large enough effect; inconclusive means small, poorly fitted or top-dose-only effect, or another doubt; inactive means no such curve, though single readings can be large; an effect the other way counts as inactive or inconclusive.

CC(C)Cn1nc(NC(=O)C(C)(C)C)c2cc3ccccc3nc21	DT40 TDP1 CPT inconclusive, SW480 rereplic inconclusive, TDP1 cell noCPT inconclusive, Chronic BCR inh inconclusive, MCF10A rerep 23.1µM
CC/C(=N/OC(=O)c1cccc(C)c1)C(=O)c1cccs1	none
Cc1[nH]c2ccccc2c1C(=O)C(C)OC(=O)c1ccc([N+](=O)[O-])o1 (configuration not stated)	DT40 TDP1 CPT inconclusive, SW480 rereplic inconclusive, TDP1 cell noCPT 16µM, Chronic BCR inh inconclusive, MCF10A rerep 23µM, IL-1B inflam inh -62
CCc1noc(C)c1C(=O)OC(C)C(=O)c1c(C)[nH]c2ccccc12 (configuration not stated)	DT40 TDP1 CPT 16µM, TDP1 cell noCPT inconclusive
COc1ccc(NC(=O)CN2CCN(S(=O)(=O)c3ccc(Cl)cc3)CC2)cc1	TDP1 cell noCPT inconclusive
CCN(CC(=O)NCc1ccc(Cl)cc1)C(=O)CSc1ccccc1F	SW480 rereplic inconclusive, TDP1 cell noCPT inconclusive
Cc1noc(C)c1COc1ccc(C(=O)NNC(=O)c2ccccc2)cc1	DT40 TDP1 CPT 5.2µM, SW480 rereplic 13µM, TDP1 cell noCPT 4.6µM, Chronic BCR inh inconclusive, MCF10A rerep 21µM
COc1ccc(NC(=O)/C(N=Nc2ccc(Cl)c(S(=O)(=O)Nc3ccc(Cl)cc3)c2)=C(\C)O)cc1	none
O=C(/C=C/c1ccccc1)Nn1c(-c2cccs2)nc2ccccc2c1=O	DT40 TDP1 CPT inconclusive, SW480 rereplic inconclusive, TDP1 cell noCPT inconclusive
COc1cccc(CN(C)C(=O)c2cccc(S(=O)(=O)NCc3ccccc3)c2)c1OC	DT40 TDP1 CPT inconclusive, TDP1 cell noCPT inconclusive
COc1ccc(OC)c(CNC(=O)Cn2nc(C)c3nn(-c4ccc(Cl)cc4)c(C)c3c2=O)c1	DT40 TDP1 CPT 23.1µM, TDP1 cell noCPT 18.4µM (no result: SW480 rereplic, Chronic BCR inh, MCF10A rerep, IL-1B inflam inh)
COc1ccc(NC(=O)CN(C)C(=O)c2ccc(N3CCCCC3)c([N+](=O)[O-])c2)cc1	DT40 TDP1 CPT inconclusive, TDP1 cell noCPT 15µM, Chronic BCR inh inconclusive
CN(CC1COc2ccccc2O1)C(=O)c1ccc(Cl)c(S(=O)(=O)N2CCCCCC2)c1 (configuration not stated)	DT40 TDP1 CPT 16.4µM, TDP1 cell noCPT inconclusive
COc1ccc(CN(Cc2cc3ccc(C)cc3[nH]c2=O)Cc2nnnn2C2CCCC2)cc1	DT40 TDP1 CPT inconclusive, TDP1 cell noCPT 18µM, IL-1B inflam inh -58
O=C(CN1CCN(C(c2ccccc2)c2ccccc2)CC1)N1CCN(c2ccccc2)CC1	DT40 TDP1 CPT inconclusive, TDP1 cell noCPT 18.4µM
CN(C)CCN(C(=O)CCS(=O)(=O)c1ccccc1)c1nc2c(F)cccc2s1	none
CC1OC(C2CCCCC2)Cc2[nH]c(=S)[nH]c(=O)c21 (configuration not stated)	DT40 TDP1 CPT inconclusive, TDP1 cell noCPT inconclusive (no result: SW480 rereplic, Chronic BCR inh, MCF10A rerep)
Cc1cccc(C)c1NC(=O)C1CCN(S(C)(=O)=O)CC1	none
CN1CCN(S(=O)(=O)c2ccc(Sc3nnnn3-c3ccccc3)c([N+](=O)[O-])c2)CC1	DT40 TDP1 CPT 2.9µM, SW480 rereplic 16µM, TDP1 cell noCPT 3.3µM, MCF10A rerep 6.5µM, IL-1B inflam inh -74
Cc1c(C(=O)N2CCN(c3ccccc3F)CC2)sc2nc(-c3ccccc3)cn12	DT40 TDP1 CPT inconclusive, TDP1 cell noCPT inconclusive, IL-1B inflam inh inconclusive
CCCCN(Cc1ccccc1)S(=O)(=O)c1ccc2c(c1)CC(C)N2C(=O)CC (configuration not stated)	DT40 TDP1 CPT 23µM, TDP1 cell noCPT inconclusive (no result: SW480 rereplic, Chronic BCR inh, MCF10A rerep, IL-1B inflam inh)
COc1ccc(N2CCN(Cc3cc(=O)c(OCC(=O)NC4CCCC4)co3)CC2)cc1	none
COc1cnc(-c2ccccn2)nc1Oc1cccc(Cl)c1	DT40 TDP1 CPT 18µM, TDP1 cell noCPT 8.2µM
O=C1NC[C@H](Cc2ccc(O)cc2)N(C[C@@H]2CCCN2C[C@H](Cc2ccccc2)N2C[C@H](Cc3ccc(O)cc3)N(CCc3ccccc3)C(=O)C2=O)C1=O	DT40 TDP1 CPT inconclusive, TDP1 cell noCPT 18.4µM, IL-1B inflam inh inconclusive (no result: SW480 rereplic, Chronic BCR inh, MCF10A rerep)
Cc1cc(N2CCN(C(=O)Oc3ccc([N+](=O)[O-])cc3)CC2)c2ccccc2n1	DT40 TDP1 CPT inconclusive, TDP1 cell noCPT 18µM (no result: SW480 rereplic, Chronic BCR inh, MCF10A rerep)
Cc1ccc(C2CN=NC23CCc2ccccc2C3=O)cc1 (configuration not stated)	DT40 TDP1 CPT 26µM, TDP1 cell noCPT 26µM, MCF10A rerep inconclusive
COc1ccc(-n2nnc3c(=O)n(CC(=O)N4CCCc5ccccc54)cnc32)cc1	DT40 TDP1 CPT inconclusive, Chronic BCR inh inconclusive
NS(=O)(=O)OCc1ccc(C(F)(F)F)cc1	DT40 TDP1 CPT inconclusive, TDP1 cell noCPT inconclusive
CCCN(CCC)CCNC(=O)Cn1cnc2sc(C)c(S(=O)(=O)N3CCN(c4ccccc4OC)CC3)c2c1=O	DT40 TDP1 CPT inconclusive, TDP1 cell noCPT 14.6µM (no result: SW480 rereplic, Chronic BCR inh, MCF10A rerep, IL-1B inflam inh)
CCc1ccccc1NC(=O)C(=O)NCC(c1cccnc1)N1CCc2ccccc21 (configuration not stated)	DT40 TDP1 CPT inconclusive, TDP1 cell noCPT 21µM (no result: SW480 rereplic, Chronic BCR inh, MCF10A rerep, IL-1B inflam inh)
NC(=O)c1ccc(NC(=O)CCc2nc3ccccc3s2)cc1	Chronic BCR inh inconclusive
C[C@@H](C(=O)Nc1ccc2ccccc2c1)[C@H]1C[C@]1(C)[C@H](NC(=O)c1cnccn1)c1ccccc1	DT40 TDP1 CPT inconclusive, SW480 rereplic inconclusive, TDP1 cell noCPT inconclusive, IL-1B inflam inh -52.0
O=C(CCN1N=C(c2ccccc2)CCC1=O)NCC1COc2ccccc2O1 (configuration not stated)	none
CCN1CCN(C(=O)c2ccc(N3CC4CC(C3)c3cccc(=O)n3C4)c([N+](=O)[O-])c2)CC1 (configuration not stated)	Chronic BCR inh inconclusive
COc1cccc(OCc2nc3ccccc3n2Cc2ccccc2)c1	DT40 TDP1 CPT inconclusive, TDP1 cell noCPT 18.4µM (no result: SW480 rereplic, Chronic BCR inh, MCF10A rerep, IL-1B inflam inh)
Cc1nc(NS(=O)(=O)c2ccccc2)sc1C(=O)NNS(=O)(=O)c1ccccc1	none
CCOc1ccccc1C(=O)Nc1ccc(-n2nncc2C(C)(C)C)cc1	DT40 TDP1 CPT 21µM, TDP1 cell noCPT 15µM
CCOc1ccc(C2=NNC(c3cccnc3)=Nc3ccc(OC)cc32)cc1	none
Cn1c(Sc2ccc(C(=O)O)cc2[N+](=O)[O-])nnc1-c1ccccc1	DT40 TDP1 CPT 21µM, TDP1 cell noCPT inconclusive
COc1nc2c(c(-c3cc(Br)cs3)c1C#N)Cc1ccccc1-2	DT40 TDP1 CPT inconclusive, TDP1 cell noCPT 26µM, MCF10A rerep inconclusive
CC(O)CSc1nc2c(c(=O)n(C)c(=O)n2C)n1CCCc1ccccc1 (configuration not stated)	DT40 TDP1 CPT inconclusive, TDP1 cell noCPT inconclusive
COc1ccc(N2CCN(C(=O)c3ccc(COc4ccc([N+](=O)[O-])cc4)o3)CC2)cc1	DT40 TDP1 CPT 10µM, TDP1 cell noCPT 10µM, MCF10A rerep inconclusive

Bioassay records (PubChem BioAssay)
